In PubChem BioAssay (NCATS):
Records with an inconclusive call do not appear. Active and inactive are the calls of the source. The call rests on the fitted dose curve; in most records, active means well fitted curve in the direction sought with a large enough effect; inconclusive means small, poorly fitted or top-dose-only effect, or another doubt; inactive means no such curve, though single readings can be large; an effect the other way counts as inactive or inconclusive.

Key:
[1] = Quantitative High-Throughput drug screen in 47 multiple myeloma cell lines against the NCATS MIPE library collection: EJM_DSMZ cell viability assay (AID 1918926; further: nearly all actives have a fitted effect of over 30% in size)
How it was run: (§1)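 Steps: seed 500 cells per well; pin-transfer MIPE 4.0 library; incubate 48 h at 37C, 5% CO2, humidified; add CellTiter-Glo, 5 min room temperature; read luminescence.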

[2] = Quantitative High-Throughput drug screen in 47 multiple myeloma cell lines against the NCATS MIPE library collection: AMO1_DSMZ cell viability assay (AID 1918927; further: nearly all actives have a fitted effect of over 30% in size)
How it was run: as §1

[3] = Quantitative High-Throughput drug screen in 47 multiple myeloma cell lines against the NCATS MIPE library collection: Karpas620_DSMZ cell viability assay (AID 1918959); further: nearly all actives have a fitted effect of over 30% in size
How it was run: (§2)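 Relative luminescence from CellTiter-Glo served as the viability signal, referenced to DMSO-treated (100%) and cell-free medium (0%) controls. Treatment lasted 48 hours at 37C with 500 cells per well.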

[4] = Quantitative High-Throughput drug screen in 47 multiple myeloma cell lines against the NCATS MIPE library collection: KHM11_PLB cell viability assay (AID 1918962); further: nearly all actives have a fitted effect of over 35% in size
How it was run: as §2

[5] = Quantitative High-Throughput drug screen in 47 multiple myeloma cell lines against the NCATS MIPE library collection: JIM3_ECACC cell viability assay (AID 1918963; further: nearly all actives have a fitted effect of over 35% in size)
How it was run: as §2

[6] = Quantitative High-Throughput drug screen in 47 multiple myeloma cell lines against the NCATS MIPE library collection: JIM1_ECACC cell viability assay (AID 1918964)
How it was run: as §1

[7] = Quantitative High-Throughput drug screen in 47 multiple myeloma cell lines against the NCATS MIPE library collection: INA6_PLB cell viability assay (AID 1918965; further: nearly all actives have a fitted effect of over 55% in size)
How it was run: as §2

[8] = Quantitative High-Throughput drug screen in 47 multiple myeloma cell lines against the NCATS MIPE library collection: H1112_PLB cell viability assay (AID 1918967; further: nearly all actives have a fitted effect of over 30% in size)
How it was run: as §1

[9] = Quantitative High-Throughput drug screen in 47 multiple myeloma cell lines against the NCATS MIPE library collection: Karpas25_ECACC cell viability assay (AID 1918968; further: nearly all actives have a fitted effect of over 35% in size)
How it was run: as §1

[10] = Quantitative High-Throughput drug screen in 47 multiple myeloma cell lines against the NCATS MIPE library collection: KMS27_JCRB cell viability assay (AID 1918970); further: nearly all actives have a fitted effect of over 30% in size
How it was run: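 Viability inhibition screen, 48 h compound exposure, luminescent ATP read-out.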

[11] = Quantitative High-Throughput drug screen in 47 multiple myeloma cell lines against the NCATS MIPE library collection: KMS26_JCRB cell viability assay (AID 1918975); further: nearly all actives have a fitted effect of over 45% in size
How it was run: (§3)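 Myeloma cell lines, 500 cells per well, exposed to MIPE 4.0 library compounds for 48 h at 37C, 5% CO2. Viability from ATP by CellTiter-Glo luminescence; normalised to DMSO (100%) and media-only (0%) wells.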

[12] = Quantitative High-Throughput drug screen in 47 multiple myeloma cell lines against the NCATS MIPE library collection: LP1_DSMZ cell viability assay (AID 1918982); further: nearly all actives have a fitted effect of over 35% in size
How it was run: (§4)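 Readout: median RLU from CellTiter-Glo after 5 min at room temperature. Preceding step was 48 h drug treatment of 500 cells/well at 37 °C, 5% CO2, with DMSO-only and media-only control wells.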

[13] = Quantitative High-Throughput drug screen in 47 multiple myeloma cell lines against the NCATS MIPE library collection: KMS21BM_JCRB cell viability assay (AID 1918974)
How it was run: as §1

[14] = Quantitative High-Throughput drug screen in 47 multiple myeloma cell lines against the NCATS MIPE library collection: ARD_JJKsccE7 cell viability assay (AID 1918929)
How it was run: as §1

[15] = Quantitative High-Throughput drug screen in 47 multiple myeloma cell lines against the NCATS MIPE library collection: Karpas417_ECACC cell viability assay (AID 1918961); settings: Karpas417 myeloma viability, CellTiter-Glo ATP luminescence, 48 h; viability (% of DMSO): at 45.8 µM (top of the series)
How it was run: as §2

[16] = Quantitative High-Throughput drug screen in 47 multiple myeloma cell lines against the NCATS MIPE library collection: JJN3_DSMZ cell viability assay (AID 1918966; further: nearly all actives have a fitted effect of over 50% in size)
How it was run: as §1

[17] = Quantitative High-Throughput drug screen in 47 multiple myeloma cell lines against the NCATS MIPE library collection: KMS12BM_JCRB cell viability assay (AID 1918971); further: nearly all actives have a fitted effect of over 35% in size
How it was run: as §3

[18] = Quantitative High-Throughput drug screen in 47 multiple myeloma cell lines against the NCATS MIPE library collection: KMS20_JCRB cell viability assay (AID 1918973); further: nearly all actives have a fitted effect of over 45% in size
How it was run: as §1

[19] = Quantitative High-Throughput drug screen in 47 multiple myeloma cell lines against the NCATS MIPE library collection: L363_DSMZ cell viability assay (AID 1918984); further: nearly all actives have a fitted effect of over 40% in size
How it was run: as §4

[20] = Quantitative High-Throughput drug screen in 47 multiple myeloma cell lines against the NCATS MIPE library collection: ARP1_JJKsccF8 cell viability assay (AID 1918928; further: nearly all actives have a fitted effect of over 40% in size)
How it was run: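 Viability screen: myeloma cells (500/well) incubated 48 h at 37 °C, humidified 5% CO2, with pinned library compounds; CellTiter-Glo added, luminescence read; DMSO wells set 100%, medium-only wells 0%.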
Potency means the concentration at half of the fitted maximal effect.

CN1CCN(C(=O)O[C@H]2c3nccnc3C(=O)N2c2ccc(Cl)cn2)CC1
inactive: Potency [1] | Potency [2] | Potency [3] | Potency [4] | Potency [5] | Potency [6] | Potency [7] | Potency [8] | Potency [9] | Potency [10] | Potency [11] | Potency [12]

O=P1(NCCCl)OCCCN1CCCl (centres undefined)
inactive: Potency [1] | Potency [11]
active: Potency [2] 5.9 µM | Potency [5] 20.9 µM | Potency [13] 7.43 µM

CC(O)(CS(=O)(=O)c1ccc(F)cc1)C(=O)Nc1ccc(C#N)c(C(F)(F)F)c1 (centres undefined)
active: Potency [1] 0.187 µM | Potency [2] 0.662 µM | Potency [14] 1.66 µM | Potency [3] 2.09 µM | Potency [15] 0.372 µM | Potency [4] 1.87 µM | Potency [5] 2.96 µM | Potency [6] 4.18 µM | Potency [7] 0.59 µM | Potency [16] 4.69 µM | Potency [8] 0.235 µM | Potency [9] 0.264 µM | Potency [10] 2.35 µM | Potency [17] 23.5 µM | Potency [18] 0.935 µM | Potency [11] 1.18 µM | Potency [19] 1.48 µM

N[C@@H](Cc1ccc(N(CCCl)CCCl)cc1)C(=O)O
active: Potency [1] 14.8 µM | Potency [2] 18.7 µM | Potency [20] 16.6 µM | Potency [14] 18.7 µM | Potency [3] 10.5 µM | Potency [15] 2.96 µM | Potency [4] 20.9 µM | Potency [5] 16.6 µM | Potency [6] 10.5 µM | Potency [7] 1.32 µM | Potency [16] 11.8 µM | Potency [8] 6.62 µM | Potency [9] 13.2 µM | Potency [10] 3.72 µM | Potency [17] 16.6 µM | Potency [11] 23.5 µM | Potency [12] 16.6 µM | Potency [19] 5.26 µM

COc1ccc2c(c1OC)CN1CCc3cc4c(cc3C1C2)OCO4 (centres undefined)
active: Potency [1] 20.9 µM | Potency [5] 16.6 µM | Potency [7] 18.7 µM | Potency [16] 16.6 µM | Potency [9] 18.7 µM | Potency [10] 20.9 µM | Potency [17] 18.7 µM | Potency [19] 5.9 µM
inactive: Potency [8]

Cn1cc(C2=C(c3cn(C4CCN(Cc5ccccn5)CC4)c4ccccc34)C(=O)NC2=O)c2ccccc21
active: Potency [1] 11.8 µM | Potency [2] 0.935 µM | Potency [14] 9.35 µM | Potency [3] 5.9 µM | Potency [5] 8.33 µM | Potency [6] 1.32 µM | Potency [7] 4.69 µM | Potency [16] 14.8 µM | Potency [8] 10.5 µM | Potency [9] 8.33 µM | Potency [10] 18.7 µM | Potency [17] 23.5 µM | Potency [13] 0.166 µM | Potency [11] 16.6 µM | Potency [12] 10.5 µM | Potency [19] 0.833 µM

C[C@@H]1[C@@H](C(=O)C[C@H]2O[C@@H]3O[C@]4(C)CC[C@@H]5[C@H](C)CC[C@@H]([C@H]2C)[C@@]35OO4)O[C@@H]2O[C@]3(C)CC[C@H]4[C@H](C)CC[C@@H]1[C@@]24OO3
active: Potency [2] 0.0833 µM | Potency [20] 0.132 µM | Potency [14] 0.148 µM | Potency [3] 0.0418 µM | Potency [4] 0.332 µM | Potency [5] 0.187 µM | Potency [7] 0.264 µM | Potency [16] 0.296 µM | Potency [8] 0.469 µM | Potency [9] 0.0526 µM | Potency [10] 0.166 µM | Potency [17] 0.372 µM | Potency [18] 0.469 µM | Potency [11] 0.59 µM | Potency [19] 0.059 µM

O=c1[nH]c2ccccc2n1CCCN1CCC(n2c(=O)[nH]c3cc(Cl)ccc32)CC1
inactive: Potency [4] | Potency [5] | Potency [16]
active: Potency [3] 20.9 µM | Potency [7] 18.7 µM | Potency [9] 0.0372 µM | Potency [13] 0.118 µM

CN(C)CCN(C)CCc1ccc(Cl)c(Cl)c1
active: Potency [2] 20.9 µM
inactive: Potency [1] | Potency [20] | Potency [14] | Potency [3] | Potency [5] | Potency [7] | Potency [16] | Potency [8] | Potency [10] | Potency [17] | Potency [18] | Potency [11]

CNC(=O)c1ccc(N2C(=S)N(c3ccc(C#N)c(C(F)(F)F)c3)C(=O)C23CCC3)cc1F
inactive: Potency [20] | Potency [10]
active: Potency [1] 1.48 µM | Potency [2] 2.64 µM | Potency [14] 16.6 µM | Potency [3] 18.7 µM | Potency [4] 33.2 µM | Potency [5] 23.5 µM | Potency [7] 16.6 µM | Potency [8] 3.72 µM | Potency [9] 2.96 µM | Potency [18] 8.33 µM | Potency [11] 18.7 µM

O=C(O)C(=O)c1cn(Cc2ccccc2)c2ccc(-c3ccc(OC(F)(F)F)cc3)cc12
inactive: Potency [1] | Potency [2] | Potency [20] | Potency [14] | Potency [3] | Potency [6] | Potency [10] | Potency [11] | Potency [12]
active: Potency [5] 18.7 µM | Potency [8] 14.8 µM | Potency [9] 16.6 µM

C#CCN(C)[C@H](C)Cc1ccccc1
active: Potency [16] 8.33 µM
inactive: Potency [20] | Potency [14] | Potency [3] | Potency [4] | Potency [5] | Potency [8] | Potency [9] | Potency [18] | Potency [11] | Potency [12] | Potency [19]

C[C@@H]1[C@@H](CC(C[C@H]2O[C@@H]3O[C@]4(C)CC[C@@H]5[C@H](C)CC[C@@H]([C@H]2C)[C@@]35OO4)C[S+](=O)([O-])c2ccc(COC(=O)N(C)C)cc2)O[C@@H]2O[C@]3(C)CC[C@H]4[C@H](C)CC[C@@H]1[C@@]24OO3 (some centres undefined)
active: Potency [1] 0.187 µM | Potency [2] 0.118 µM | Potency [20] 0.0935 µM | Potency [14] 0.118 µM | Potency [3] 0.0418 µM | Potency [15] 0.132 µM | Potency [5] 0.264 µM | Potency [6] 0.0662 µM | Potency [7] 0.235 µM | Potency [16] 0.148 µM | Potency [8] 0.209 µM | Potency [9] 0.118 µM | Potency [10] 0.187 µM | Potency [17] 0.148 µM | Potency [18] 0.264 µM | Potency [11] 0.296 µM | Potency [19] 0.0469 µM

CCCC(C)(COC(N)=O)COC(=O)NC(C)C (centres undefined)
active: viability (% of DMSO) [15] 64.9%
inactive: Potency [1] | Potency [2] | Potency [20] | Potency [3] | Potency [6] | Potency [7] | Potency [8] | Potency [9] | Potency [10] | Potency [11] | Potency [12] | Potency [19]

COC[C@H]1OC(=O)c2coc3c2[C@@]1(C)C1=C(C3=O)C2CCC(=O)[C@@]2(C)C[C@H]1OC(C)=O (some centres undefined)
active: Potency [2] 8.33 µM | Potency [20] 1.48 µM | Potency [14] 14.8 µM | Potency [3] 4.69 µM | Potency [4] 3.32 µM | Potency [5] 4.69 µM | Potency [6] 8.33 µM | Potency [7] 2.35 µM | Potency [16] 10.5 µM | Potency [8] 2.64 µM | Potency [9] 0.526 µM | Potency [10] 14.8 µM | Potency [17] 10.5 µM | Potency [11] 1.18 µM | Potency [19] 11.8 µM

CN(C)CCc1ccc(O)cc1
inactive: Potency [2] | Potency [14] | Potency [3] | Potency [15] | Potency [5] | Potency [8] | Potency [10] | Potency [17] | Potency [13] | Potency [11] | Potency [12]

CC1=C2C[C@@H]3[C@@H](CC=C4C[C@@H](O)CC[C@@]43C)[C@@H]2CC[C@]12O[C@H]1C[C@H](C)CN[C@H]1[C@H]2C
active: Potency [1] 8.33 µM | Potency [18] 0.0469 µM
inactive: Potency [2] | Potency [20] | Potency [14] | Potency [3] | Potency [5] | Potency [6] | Potency [7] | Potency [8] | Potency [9] | Potency [10] | Potency [11] | Potency [12]
